Here are results for 18 molecules from PubChem BioAssay (NCI).

What all share (assay): NCI-60 one-dose screen, 48 h (100 = growth as untreated, 0 = no growth, -100 = all killed)
The subject of one assay is T-47D breast. As to conditions: 10 µM.
Another assay concerns BT-549 breast. As to conditions: 10 µM.
A further assay concerns MDA-MB-435 melanoma. Conditions: 10 µM.
For another assay, the system named is SW-620 colon. As to conditions: 10 µM.
The next assay deals with MCF7 breast. Conditions: 10 µM unless noted.
The subject of the next assay is HCT-116 colon. Conditions: 10 µM.
For the next assay, the system named is HCC-2998 colon. Conditions: 10 µM.
Another assay concerns KM12 colon. Conditions: 10 µM.

This is part of a sample that, as a whole, favours compounds with a hit. Of some 83,000 tested, about 20% had one in any assay.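 Values shown are percent growth following 48 h exposure of cells in 96-well plates to a single concentration of compound; below 10 was considered active.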 Unmarked numbers belong to inactive results. Activity calls are given as the source filed them.

Regarding `O=C(CS)Nc1ccc2ccccc2c1`, the growth was 90.9% with T-47D breast; 118% with BT-549 breast; 116% with MDA-MB-435 melanoma; 95.2% with SW-620 colon; 85.3% with MCF7 breast; 94.6% in the assay on HCT-116 colon. Further, the growth with HCC-2998 colon is 80.5%; in the assay on KM12 colon it was 102%.
Regarding `COc1cccc(Sc2ccc([N+](=O)[O-])c3no[n+]([O-])c23)c1`, the growth in the assay on T-47D breast is 40.2%; in the assay on BT-549 breast, 46.8%; in the assay with MDA-MB-435 melanoma, 64.4%; with SW-620 colon, -0.655% (active); with MCF7 breast it was 39%; in the assay with HCT-116 colon it was -91.4% (active). Besides, the growth in the assay on HCC-2998 colon is 55.4%; in the assay on KM12 colon, 92.3%.
Turning to `COC(=O)/C=C1\Sc2cc(F)ccc2NC1=O`, the growth in the assay with T-47D breast is 84.5%; in the assay with BT-549 breast it was 127%; in the assay on MDA-MB-435 melanoma, 100%; with SW-620 colon it was 127%; with MCF7 breast, 83.7%; in the assay on HCT-116 colon, 90.1%. In addition, the growth was 126% with HCC-2998 colon and 107% in the assay on KM12 colon.
Take `COCCOCCCl`: the growth was 98.1% in the assay with T-47D breast; 107% in the assay on BT-549 breast; 106% in the assay on MDA-MB-435 melanoma; 101% in the assay on SW-620 colon; 100% with MCF7 breast; 99.7% with HCT-116 colon. Further, the growth was 101% in the assay on HCC-2998 colon and 107% with KM12 colon.
In the case of `CCCCCCCCO`, the growth was 105% in the assay with T-47D breast; 107% in the assay with BT-549 breast; 99.3% in the assay on MDA-MB-435 melanoma; 103% in the assay on SW-620 colon; 91.8% with MCF7 breast; 107% with HCT-116 colon. Moreover, the results for the growth with HCC-2998 colon and in the assay on KM12 colon were 103% and 108%, respectively.
Consider `COc1cc(C(=O)N/N=C/c2cccc([N+](=O)[O-])c2)cc(OC)c1OC`, for which the growth in the assay with T-47D breast is 51.9%; in the assay with BT-549 breast, 58%; in the assay with MDA-MB-435 melanoma it was 1.31% (active); in the assay on SW-620 colon, 23.8%; in the assay on MCF7 breast, 23.9%; in the assay on HCT-116 colon, 23.9%. Moreover, the growth in the assay on HCC-2998 colon is 52.7%; in the assay with KM12 colon, 19%.
`O=C(O)/C=C/c1ccc2c(c1)CCC2`: the growth in the assay on T-47D breast is 104%; in the assay with BT-549 breast it was 100%; in the assay on MDA-MB-435 melanoma, 99.8%; in the assay on SW-620 colon it was 106%; in the assay on MCF7 breast it was 109%; in the assay on HCT-116 colon, 105%. For the same molecule, the growth with HCC-2998 colon is 108%; in the assay on KM12 colon, 106%.
For the molecule `CCN(CC)c1ccc2nc3ccc(=[N+](CC)CC)cc-3oc2c1`, the growth is -2.86% (active) in the assay on T-47D breast; 48% with BT-549 breast; -14.7% (active) in the assay with MDA-MB-435 melanoma; 6.33% (active) in the assay with SW-620 colon; -34.9% (active) with MCF7 breast; -40.7% (active) in the assay with HCT-116 colon. Moreover, the growth in the assay on HCC-2998 colon was 40.3%; with KM12 colon, 4.22% (active).
Take `Cc1ccccc1C1N=C2Oc3ccccc3C=C2C(=O)N1` (centres undefined): the growth was 48.1% in the assay with T-47D breast; 27.2% in the assay on BT-549 breast; -57.7% (active) in the assay on MDA-MB-435 melanoma; 40% in the assay on SW-620 colon; 20.8% in the assay with MCF7 breast; 42.1% in the assay on HCT-116 colon. The growth was 26.1% in the assay on HCC-2998 colon and 64.8% with KM12 colon.
`CC(=O)c1ccc(C)c(N)c1`: the growth is 99.8% in the assay with T-47D breast; 94.7% in the assay with BT-549 breast; 114% with MDA-MB-435 melanoma; 101% with SW-620 colon; 97.1% in the assay with MCF7 breast; 94.2% in the assay with HCT-116 colon. Further, the figures for the growth in the assay with HCC-2998 colon and with KM12 colon were 108% and 97%, respectively.
As to `C#CC(C)(O)c1ccc(Cl)cc1` (centres undefined), the growth was 86.1% in the assay on T-47D breast; 105% with BT-549 breast; 110% in the assay with MDA-MB-435 melanoma; 109% in the assay on SW-620 colon; 97% in the assay with MCF7 breast; 96.8% in the assay on HCT-116 colon. The growth in the assay on HCC-2998 colon is 97.8%; in the assay with KM12 colon it was 105%.
Consider `O=C1C=C(Nc2ccc([N+](=O)[O-])cc2)c2ccccc2C1=O`, for which the growth in the assay on T-47D breast was 20%; in the assay on BT-549 breast it was -1.53% (active); in the assay on MDA-MB-435 melanoma, -88.2% (active); with SW-620 colon it was 40.4%; in the assay on MCF7 breast, 26.5%; in the assay with HCT-116 colon, 18%. For the same molecule, the growth with HCC-2998 colon is 72.4%; with KM12 colon, 32.4%.
For the molecule `O=C(Cc1ccccc1)Cc1ccccc1`, the growth is 102% with T-47D breast; 107% in the assay on BT-549 breast; 105% with MDA-MB-435 melanoma; 101% in the assay on SW-620 colon; 106% in the assay on MCF7 breast; 98.1% in the assay with HCT-116 colon. Moreover, the values for the growth in the assay on HCC-2998 colon and in the assay with KM12 colon were 114% and 103%, respectively.
With `CCOc1ccc2[nH]c(=S)sc2c1`, the growth was 94.5% in the assay on T-47D breast; 107% in the assay with BT-549 breast; 99.3% in the assay with MDA-MB-435 melanoma; 102% with SW-620 colon; 102% with MCF7 breast; 105% with HCT-116 colon. In addition, the growth was 97.9% in the assay on HCC-2998 colon and 116% in the assay on KM12 colon.
On to `COc1cc2c3c(n(C)c(=O)c2cc1OC)-c1cc2c(cc1C3=O)OCO2`, for which the growth in the assay with T-47D breast was 28.2%; in the assay on BT-549 breast, 68.6%; with MDA-MB-435 melanoma, 72.3%; with SW-620 colon, 58.8%; in the assay with MCF7 breast, 26.8%; with HCT-116 colon, 51.5%. For the same molecule, the growth in the assay with HCC-2998 colon was 64.5%; in the assay with KM12 colon, 83.9%.
For the molecule `O=c1[nH][nH]c(=O)c2cc([N+](=O)[O-])ccc12`, the growth is 96.1% in the assay on T-47D breast; 106% in the assay with BT-549 breast; 109% in the assay with MDA-MB-435 melanoma; 101% in the assay with SW-620 colon; 99.8% in the assay with MCF7 breast; 101% with HCT-116 colon. In addition, the figures for the growth in the assay on HCC-2998 colon and in the assay on KM12 colon were 99.6% and 106%, respectively.
In the case of `COc1ccc(/C(C#N)=C2C=C/C(=N/O)c3ccccc3\2)cc1`, the growth is 64.8% in the assay with T-47D breast; 31% in the assay with BT-549 breast; -57% (active) in the assay on MDA-MB-435 melanoma; 20.1% with SW-620 colon; 13.1% in the assay with MCF7 breast; 5.12% (active) in the assay on HCT-116 colon. Besides, the growth in the assay on HCC-2998 colon is -11.4% (active); in the assay with KM12 colon it was 3.23% (active).
`NC(=S)NN=C1CCCC1`: the growth in the assay with T-47D breast was 40.8%; with BT-549 breast, 107%; with MDA-MB-435 melanoma, 103%; with SW-620 colon, 72.8%; in the assay with MCF7 breast, 21.7%; in the assay with HCT-116 colon it was 8.81% (active). The growth was 97.7% in the assay with HCC-2998 colon and 101% with KM12 colon.
